Only some compounds are listed: those with a hit (about 21% of all), similar ones and a draw of the others.
Pf growth 96h: inhibits malaria parasite growth, 96 h | P. falciparum luciferase reporter growth, 96 h | Potency, µM (top dose mostly 28.7 µM), without a hit: at the top dose activity change, negative = inhibition, actives largely listed as inhibitors | hit rate 6.9% among 320,000 | AID 504834; also: potency is read from the fitted curve at half-maximal effect; % is scaled to controls: 0 for no effect and ±100 for the full control effect
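96 h incubation, 37 C, 5% CO2, of luciferase-reporter P. falciparum-infected RBCs (2% hematocrit, 0.05% parasitemia final) with test compounds; endpoint luminescence.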
NS1 function inh: inhibitors of influenza NS1 protein function; Potency, µM (highest dose often 46.1 µM), inactives show at the top dose activity, positive = more growth; hit rate 0.4% among 270,000; calls by dose curve; also: potency is read from the fitted curve at half-maximal effect; actives are rising curves; nearly all actives have a fitted effect of over 50% in size
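Read-out: OD600 growth recovery of NS1-expressing budding yeast. Cells grown overnight at 30C in -URA glucose medium, washed, resuspended and diluted 1:100 in 2% galactose assay medium, pH 6.0. Same strain lacking NS1 served as positive control.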
Shiga inhibitor: inhibitors of Shiga toxin in Vero cells; Vero cells, Shiga toxin protein synthesis inhibition reporter; inhibition, % at 38.7 µM; hit rate 9.2% among 290,000; AID 2315; in the data active = inhibition mostly above about 28%, no sharp cut-off; inactive = mostly below about 43%; also: 0% is about no effect
CHX counter: affects cycloheximide protein synthesis inhibition readout, counter-screen; max response, %; AID 2314; cell reporter, cycloheximide protein synthesis inhibition counterscreen; hit rate 12% among 300,000; in the data active = max response mostly above about 13%, no sharp cut-off; inactive = mostly below about 14%; also: read at 38.3 µM for the half of the compounds with a filed dose; 0% is about no effect
Pf growth 48h: P. falciparum growth inhibition at 48 hours (one generation). P. falciparum luciferase growth in erythrocytes, 48 h. Potency, µM (series often up to 28.7 µM), without a hit: top-dose activity change, negative = inhibition, most hits filed as inhibitors. hit rate 5.9% among 310,000; also: potency is read from the fitted curve at half-maximal effect; % is scaled to controls: 0 for no effect and ±100 for the full control effect
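First compound was added to culture medium, then infected red cells at 0.1% parasitemia and 2% hematocrit (final). After incubation at 37 C under 5% CO2, luciferase detection reagent was dispensed and light output recorded.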
* marks the source's active call; other numbers are inactive results; ? = inconclusive; . = not tested or not shown; [ ] = remark or other dose. Unless noted, calls follow the shape of the dose curve; as a rule, active = well fitted inhibition curve with a large enough effect; inconclusive = small, poorly fitted or top-dose-only effect, or another doubt; inactive = no such curve, though single readings can be large or run the other way.

SMILES | Pf growth 96h | NS1 function inh | Shiga inhibitor | CHX counter | Pf growth 48h
O/N=C1/CC/C(=N\O)c2nn(-c3ccccc3)nc21 | -3% | -7% | 36 | 31* | 60%
O=C(NC1CCCCC1)C1CCN(c2cnccn2)CC1 | ? | 3% | -2 | -3 | 1%
COc1cc(C2Oc3ccccc3C=C2[N+](=O)[O-])cc(OC)c1OC (centres undefined) | ? | -128% | -13 | -9 | ?
CCCNC(=O)c1ccc(COc2ccc(C)cc2)o1 | ? | -39% | -6 | 1 | ?
CCOC(=O)CNC(=O)c1cc(OC)cc(OC)c1 | 0.93µM* | . | 33 | 7 | 29%
Cc1nc(SCC(=O)NC(=O)NCCC(C)C)c2c(-c3cccs3)csc2n1 | ? | -1% | 13 | 1 | 12µM*
CC(C)CCN(CCC(C)C)C(CO)(CO)CO | 73% | 1% | -4 | -4 | -1%
CC(=O)COc1ccc2c(C)c(-c3ccccc3)c(=O)oc2c1 | 146% | . | 58* | 45* | 155%
COc1ccccc1CNC(=O)CCCc1ccccc1 | -6% | 2% | 65* | 23* | 5%
NC(=O)c1c(NC(=O)CN2CCCC2)sc2c1CCCC2 | 12µM* | -4% | 21* | 26* | 23%
O=C(OCC#CCSc1nnc(-c2ccccc2)o1)c1ccco1 | -22%[5.75 µM] | -97% | 29 | 7 | 47%
Cc1noc(C)c1C(=O)Nc1cccc2ncccc12 | 19% | -1% | -17 | -5 | 3%
COc1ccc(S(=O)(=O)c2cnc3ccc(OC)cc3c2N2CCC3(CC2)OCCO3)cc1 | 8.3µM* | 8% | -11 | 1 | ?
O=C(Cc1ccccc1)OCC(=O)c1ccccc1 | 12µM* | 2% | 36 | 30* | 0%
O=C1CC(c2cc(-c3ccccc3)no2)C1 | 247% | 18% | 42* | 39* | 99%
CCOC(=O)c1[nH]c(C)c(/C=N/O)c1C | ? | -11% | 26 | 0 | .
O=S(=O)(c1ccccc1)N1CCN(c2ncccn2)CC1 | . | 0% | 38 | -1 | 4%
CC1CCN(C(=O)c2ccc(Br)c(S(=O)(=O)N3CCOCC3)c2)CC1 | 8% | 12% | -3 | -1 | -9%
Cc1cc(/C=N/n2cnnc2)c(C)n1-c1cc(Cl)ccc1Cl | . | -85% | -8 | -1 | ?
Cc1ccc(CNC(=S)NC2CCCCC2)cc1 | ? | -58% | -3 | -1 | -13%
Cc1cc(C)c2nc(NC(=O)c3ccc([N+](=O)[O-])o3)sc2c1 | ? | -8% | . | -2 | ?
O=C(N1CCOCC1)N1CCCN(C(=O)N2CCOCC2)CC1 | 55% | 5% | -3 | 5 | 14%
CC(=O)c1c(O)cc(C)n(-c2ccc(F)cc2)c1=O | 36% | -3% | 18 | 16 | 32%
COc1ccc(C(O)(CC(C)C)C(CN2CCOCC2)c2ccccc2)cc1 (centres undefined) | ? | -4% | -2 | -3 | 12µM*
CCOP(=O)(Oc1ccccc1)c1c([N+](=O)[O-])cc(C(F)(F)F)cc1[N+](=O)[O-] (centres undefined) | 2% | -1% | -15 | -3 | 0%
SMILES | Pf growth 96h | NS1 function inh | Shiga inhibitor | CHX counter | Pf growth 48h
C[C@H]1[C@H](C)CC[C@]2(C=O)CC[C@]3(C)C(=CC[C@@H]4[C@@]5(C)C[C@@H](O)[C@H](O)[C@@](C)(CO)[C@@H]5CC[C@]43C)[C@H]12 | . | . | 11 | -7 | .
O=C(N/N=C/C=C/c1ccccc1[N+](=O)[O-])c1ccncc1 | 46% | 7% | 6 | -4 | 46%
COc1cc(NC(=O)C2=C(N3CCOCC3)/C(=C\c3ccc(Cl)cc3Cl)CC2)cc(OC)c1OC | ? | 18% | -13 | -4 | -21%
C#CCN1C(=O)S/C(=C\c2ccc(N3CCOCC3)cc2C)C1=O | 16% | 0% | 70* | 24* | 67%
S=c1[nH]nc(Cc2noc3ccccc23)n1-c1ccccc1 | ? | 6% | -1 | -2 | 17%
CCOC(=O)c1c[nH]c2c(C)cc(C)cc2c1=O | 10% | 14% | -7 | -2 | 5.2µM*
Cc1cc(C(=O)NC2CCCCC2)c(C)o1 | 42% | . | . | . | -4%
Cc1csc(-c2cccnc2)n1 | 11% | -10% | 12 | -2 | -3%
CSc1ccc(C(=S)N2CCCC2)cc1 | ? | -3% | 25 | 16* | 5%
NC(=O)c1oc2ccccc2c1NC(=O)c1ccc([N+](=O)[O-])o1 | -20% | -26% | 28* | 15 | 9.3µM*
O=C(CCN1C(=O)c2ccccc2S1(=O)=O)N1CCN(c2ccccc2F)CC1 | 19% | . | . | . | -24%
CCOC(=O)C1=C(C)Nc2nnnn2C1c1ccccc1Cl (centres undefined) | -19% | 9% | -6 | -1 | -27%
CC(C)(C)NC(=O)NC(=O)CSc1cccc(C(F)(F)F)c1 | ? | . | 12 | 9 | ?
CC(C)(C)NC(=O)c1ccc2c(c1)C1C3CCC(C3)C1C(c1ccccc1)N2 (centres undefined) | 18% | 26% | -1 | -5 | ?
Cc1c(N2C(=O)CS/C2=N\N=C\c2ccc(Cl)cc2)c(=O)n(-c2ccccc2)n1C | 44% | 10% | -12 | -3 | 20%
Cc1cccc(C(=O)NCC(=O)OCC(=O)N(C)CC(=O)Nc2ccc(F)cc2)c1 | 10% | . | . | . | 15%
C/C(CCN1CCc2nc(-c3ccccc3)c(-c3ccccc3)cc2C1)=N\O[C@@H](C)c1cc(-c2c(C)cc(C)cc2C)no1 | 13µM* | ? | -3 | -4 | ?
CCN(CC)C1CC(=O)N(c2cccc(Cl)c2)C1=O (centres undefined) | -8% | -126% | . | -4 | 53%
Cc1ccc(CNC(=O)Cc2ccc(-c3ccccc3)cc2)cc1 | 36% | 11% | -13 | 7 | 23%
O=C(Nc1nc2cc3c(cc2s1)OCCO3)c1ccc([N+](=O)[O-])o1 | 8.3µM* | -3% | 45* | 48* | -15%
COCCNC(=S)NNc1cccc(C(=O)O)c1 | 79% | . | 66* | 18 | 21%
CCC(C(=O)OC)n1cnc2c(nnn2-c2ccc(C)cc2)c1=O (centres undefined) | 41% | -5% | 22* | 12* | 17%
O=C(Nc1c(C(=O)N2CCOCC2)oc2ccccc12)c1cccc([N+](=O)[O-])c1 | 13µM* | -2% | -11 | -1 | -4%
CCOC(=O)C1(Cc2cccc(OC)c2)CCCN(C(=O)c2cc(C)on2)C1 (centres undefined) | 6.6µM* | -7% | 92* | 37* | -15%
COc1cc(=O)n(C)c2c(OCC3OC(C)(C)OC3(C)C)cccc12 (centres undefined) | ? | -1% | 35 | 9.7* | ?
O=C(NCc1ccc(Cl)c(Cl)c1)c1ccco1 | 67% | -13% | 16 | -2 | -10%
O=C(CCl)NC1CCCc2ccccc21 (centres undefined) | 48% | 9% | -13 | -1 | 12µM*
Clc1ccc(OCCNCCc2ccccc2)cc1 | ? | -5% | . | -4 | 0%
COc1cccc(-n2c(SCC(=O)N3CCOCC3)nnc2-c2c[nH]c3ccccc23)c1 | 10µM* | -1% | -20 | -7 | .
C=CCC1(O)CC(c2ccco2)NC(c2ccco2)C1CCC (centres undefined) | 46% | -2% | 16 | -2 | .
